# Screens deposited in PubChem BioAssay by National Center for Advancing Translational Sciences (NCATS).
# The full list was thinned out, with hits kept by preference.
# Pf Dd2 inh: qHTS Primary assay for Inhibitors of Plasmodium falciparum Dd2 growth in vitro; P. falciparum Dd2 growth, SYBR Green, 72 h; Potency, µM (series often up to 28.9 µM), inactives show at the highest dose activity, negative = inhibition, actives largely listed as inhibitors; hit rate 4.3% among 120,000; active means well fitted inhibition curve with a large enough effect;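 further: plate controls were DMSO vehicle for no effect and reference drug for full effect; nearly all actives have a fitted effect of over 65% in size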
#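 Infected erythrocytes (Dd2, 0.3% parasitemia, 2.5% hematocrit final) are added to compound in RPMI-1640/Albumax II medium, grown 72 h at 37C in low oxygen, then lysed with saponin/Triton-X containing SYBR Green and read by fluorescence.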
# An asterisk follows results filed as active; i = inactive; [ ] = remark or other dose. Potency means the concentration at half of the fitted maximal effect.
SMILES,Pf Dd2 inh
CCc1cccc(CC)c1NC(=O)c1ccc2c(c1)CCN2S(=O)(=O)c1ccccc1,7%
CN1CC(=O)N(C2CCNC2)Cc2c(NCCCN3CCCCC3)ncnc21 (configuration not stated),6%
O=C(Nc1cccc(F)c1)C1=NO[C@@H]2CN(c3ccccn3)C[C@H]12,-23%[44.1 µM]
CNc1ccc(-c2noc([C@@H]3CCCN3Cc3cccc(OC)c3)n2)cn1,-8%[44.1 µM]
COc1ccc(C2C=C(c3ccc(C)cc3)Nc3c(C(=O)Nc4ccccc4)cnn32)cc1 (configuration not stated),8.9µM*
Cc1cc(C)c(CN2CCCC23Cc2ccccc2CNC3=O)c(C)c1 (configuration not stated),-5%
CCOC(=O)c1c(C)[nH]c(CCC(=O)NCc2ccc(F)cc2)c1C,-14%
Cc1ccc(Cn2nc3n(c2=O)-c2cc(Cl)ccc2OC3)cc1,15%
CCCCCN(CCC(=O)NCc1ccc2c(c1)OCO2)C(=O)c1cc(C)oc1C,i
CCc1ncc(C(=O)NC(c2ccc(C)cc2)c2cccs2)cn1 (configuration not stated),10µM*
O=C1CCC2(CCCO2)CCN1Cc1cccc(F)c1F (configuration not stated),-8%
CN1Cc2ccccc2-n2ccnc2C12CCN(C(=O)c1ccc(C(F)(F)F)cc1)CC2,i[5.79 µM]
Cc1nc2cc(C(=O)NC3CCCCCC3)ccc2n1-c1ccc(Br)cc1,18%
CCN1c2cc(C(=O)Nc3ccc(OC)cc3)ccc2C(=O)N2CCCC21 (configuration not stated),-14%
Cc1cccc(-c2noc([C@@H]3C[C@@H](O)CN3Cc3ncc[nH]3)n2)c1,i
O=C1CCN(S(=O)(=O)c2ccccc2)CCCN(Cc2ccccn2)CCN1,i
Cc1ccc(O)c(NC(=O)COCc2cc(-c3ccco3)on2)c1,18%
CC(C)CN1C(=O)COC[C@@H]1[C@H](O)c1ccc(NC(=O)CC(C)(C)C)cc1,-16%[44.1 µM]
COCC(=O)N1CCC(Oc2ccccc2C(=O)N2C[C@H]3CC[C@H]2C3)CC1,-11%
COc1ccccc1OCCNC(=O)C1CCCN(Cc2ccncc2)CCC(=O)NCC1 (configuration not stated),2%
COc1ccc(CNC(=O)CSc2ncc3c(n2)-c2ccc(Cl)cc2N(Cc2ccccc2)S3(=O)=O)cc1,-14%
COCCN1C(=O)c2cccn2CC1CNC(=O)c1cccc(F)c1 (configuration not stated),-41%
COC1C(=O)N(C2CCN(C(=O)c3cnccn3)CC2)C12CCOCC2 (configuration not stated),1%
CNS(=O)(=O)c1cc(-c2nnc(Nc3cc(C)ccc3C)c3ccccc23)ccc1C,5µM*
Brc1ccc(-c2nc3ccccn3c2Nc2ccc3c(c2)OCCO3)o1,13µM*
SMILES,Pf Dd2 inh
CN(Cc1ccccc1)C(=O)c1cccc2c1CCN2C(=O)Nc1ccccc1,6.3µM*
CCN1CCC(N2CC[C@@H]3C(=O)NCCCCCCN(Cc4ccncc4)[C@@H]3C2)CC1,4%
CC(C)c1noc(-c2cn(C3CCN(C(=O)c4ccccc4F)CC3)nn2)n1,-24%
CCn1ccc(C(=O)N2CCC(c3nn(C)c(=O)n3CCc3ccccc3)CC2)n1,31%
CC1CCC2(CC1)NC(=O)N(CC(=O)Nc1ccc3c(c1)OCO3)C2=O (configuration not stated),i
Cc1ccc(C(=O)N2CCc3nc(C(C)C)nc(-c4ccc(O)cc4)c3C2)cc1,i
Cc1ccc(NC(=O)Cn2cc(C(=O)C3CC3)c3ccccc32)cc1C,314%[5.79 µM]
COCCN1CCOc2nc(-c3ccc(C(=O)N(C)C)cc3)ncc2C1=O,i
COc1ccccc1CN1Cc2cc(NC(=O)Cc3cccs3)ccc2OC(C)C1=O (configuration not stated),i
Cn1ccc2c(C(=O)N3CCCC(c4ccc(C(=O)O)cc4)C3)cccc21 (configuration not stated),3%
CN(C)c1ccc(CN2CCCC3(CC(c4cccc(C(F)(F)F)c4)=NO3)C2)cc1 (configuration not stated),7%
CCOc1ccc(C(=O)NCCn2ccn3nc(-c4ccc(OC)cc4)cc3c2=O)cc1,i
COc1ccc(C(=O)NC2CCN(C(=O)N3CC4CC(C3)[C@H]3CCCC(=O)N3C4)CC2)cn1 (some centres not stated),i
COCCNC(=O)CCCN1C(=O)COc2ccc(C(=O)COc3ccc(Cl)c(C)c3)cc21,i
Cc1cccc(C)c1NC(=O)CSc1ncc2c(n1)-c1ccc(Cl)cc1N(Cc1ccccc1)S2(=O)=O,11µM*
CC(=O)N1CCC(Cc2ncc(C)n2Cc2ccccc2)C1 (configuration not stated),-13%
O=c1[nH]c(N2CCOCC2)nc2c1CCN(Cc1cccc(Cl)c1)CC2,18%[5.79 µM]
O=C(c1cccc(OC(F)(F)F)c1)N1CCC(c2n[nH]c(=O)n2-c2ccccc2)CC1,-15%
N#Cc1cccc(CN2CCCC(c3nc(-c4cccnc4)no3)CCNC(=O)CC2)c1 (configuration not stated),5µM*
COCc1cc(N2CCC(c3cccc(OC)c3OC)C2)ncn1 (configuration not stated),-11%
CC(C)N1CCCC2(CCN(C(=O)C3(Cn4ccnc4)CC3)C2)C1=O (configuration not stated),-9%
O=C(c1ccc(F)cc1)N1CC2CC(C1)[C@H]1CCCC(=O)N1C2 (some centres not stated),2%
CN(C)c1ccc(CN2Cc3[nH]cnc3C[C@H]2c2nc(-c3ccccc3)no2)cc1,-15%[44.1 µM]
COC1CN(c2cccc(F)c2)C12CCN(C(=O)CC1CCCCC1)CC2 (configuration not stated),8.9µM*
Cc1ccc(S(=O)(=O)c2cn(Cc3ccccc3)c3cc(N4CCCCC4)c(F)cc3c2=O)cc1,-23%
SMILES,Pf Dd2 inh
CCC1CCCCN1CCNC(=O)CCc1cc2ccccc2[nH]c1=O (configuration not stated),i
O=C(Nc1ccc2ncnc(N3CCCC3)c2c1)c1cccc(Br)c1,-20%
COc1ccc(Br)c2c1-c1nc(NC(=O)c3ccccc3F)sc1C2,47%
COc1ccccc1OCCn1cc(C(=O)c2cccs2)c2ccccc21,i
Cc1ncoc1C(=O)NCc1cc(Cl)cc2c(C)c(-c3ccccc3)[nH]c12,-13%
CNC(=O)CN(C)C(=O)c1coc(COc2ccc3ccc(OC)cc3c2)n1,-21%
O=C(C1CCCN1)N1CCN(Cc2ccc(=O)n(CC3CC3)c2)CC1 (configuration not stated),-21%
O=C(c1ccc2cc[nH]c2c1)N1CCC2(CC1)CC(Cc1cccc(F)c1)CCO2 (configuration not stated),i
CNC(=O)[C@@H](c1ccc(OC)cc1)N1CCC[C@H]1C(=O)NC1CCCC1,29%[44.1 µM]
COc1ncccc1-c1ncc2c(n1)OCCN(c1cccc(C(F)(F)F)c1)C2=O,-9%[44.1 µM]
Cc1ccc(C(=O)N2CC[C@@](C)(O)[C@@H](Cc3ccccc3)C2)cc1C,8.9µM*
CCC(C)NC(=O)C1COC2(CCN(C(=O)Cc3ccccc3)CC2)N1C(=O)c1cccc(C)c1 (configuration not stated),i
Cc1cc(C)c(S(=O)(=O)c2nnn3c2nc(NC2CCCC2)c2ccccc23)c(C)c1,11µM*
Cc1ccccc1OCCn1cc(C(=O)C2CCCCC2)c2ccccc21,-9%
CCOc1ccc(CCNC(=O)c2ccc(-n3c(C)cc4c3CCC(C)C4)cc2)cc1OCC (configuration not stated),8.9µM*
Cc1ccc2c(c1)c(=O)c(C(=O)c1ccc3c(c1)OCO3)cn2Cc1ccc(Cl)cc1,13µM*
COCC(=O)NC1CCC12CCN(C(=O)C1CC1)CC2 (configuration not stated),-7%
COC(=O)c1cccc(NC(=S)N[C@@H]2C=C[C@@H](c3c(C)nn(-c4ccc(F)cc4)c3C)C2)c1,-20%
